Lassa entry inh: blocks Lassa virus binding to or entry into cells; Lassa virus pseudotype entry inhibition, cell reporter; Potency, µM (highest dose often 37.9 µM), actives largely listed as inhibitors; 1.2% of 300,000 active; AID 540256; calls by dose curve; tested in HEK293 cells; also: nearly all actives have a fitted effect of over 50% in size
HCMV antiviral: inhibitors of human cytomegalovirus; HFF cells, HCMV-luciferase reporter, 72 h; hits give low values; activity change, negative = inhibition, % at 57.5 µM; 4.5% of 410,000 active; AID 1259415; in the data active = activity change below about -60%; inconclusive = no clear call, values can overlap the other calls; inactive = above about -39%
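Human foreskin fibroblasts infected with luciferase-reporter HCMV at MOI 1 PFU/cell, compounds at two doses. Luciferase measured 72 h post infection; normalized to buffer-only basal and Salinomycin (10uM) controls.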
FMDV inh: antivirals against foot and mouth disease virus; FMDV antiviral cell-based qHTS; Potency, µM (titrated, usually from 57.9 µM), most hits filed as inhibitors; 1.2% of 410,000 active; calls by dose curve; tested in HEK293T cells; also: read-out not given here; nearly all actives have a fitted effect of over 45% in size
SARS PLpro yeast: blocks SARS-CoV papain-like protease in a yeast assay | Potency, µM (series often up to 32.9 µM), most hits filed as activators | 0.19% of 330,000 active | S. cerevisiae expressing SARS-CoV PLpro, growth rescue | AID 485353; calls by dose curve; also: nearly all actives have a fitted effect of over 55% in size
Marburg entry inh: inhibitors of Marburg virus binding or cell entry. Marburg virus pseudotyped entry inhibition, cell reporter. Potency, µM (doses to about 37.8 µM), actives largely listed as inhibitors. 1.8% of 300,000 active; calls by dose curve; tested in HEK293 cells
HCV inh: inhibitors of hepatitis C virus infection. 3.4% of 340,000 active. Potency, µM (doses to about 41.8 µM), usual class: inhibitors. Huh7.5.1 HCVcc-Cre infection, luciferase reporter, 44 h; active = well fitted inhibition curve with a large enough effect; inconclusive = small, poorly fitted or top-dose-only effect, or another doubt; inactive = no such curve, though single readings can be large or run the other way
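Compounds are dispensed onto cells plated 4 h earlier at 1,000 per well, with HCVcc-Cre virus (about 0.5 moi) added next. Following 44 h of culture, luminescent signal is measured for 15 sec after 15 min with substrate at room temperature.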
Large screens that a line does not name were inactive. The list is not random: actives were taken first. Their share in the collection is about 8%.

CCOC(=O)N1CCC(NC(=O)c2ccc(N3CCC4(CC3)OCCO4)c([N+](=O)[O-])c2)CC1	Lassa entry inh inconclusive, FMDV inh 25µM, Marburg entry inh inconclusive
CCCCNC(=O)c1ccc(CS(=O)(=O)c2ccc(C)cc2)o1	Lassa entry inh 16µM, Marburg entry inh inconclusive
COc1cc(OC)c(NC(=O)C2CCN(S(=O)(=O)c3ccc4c(c3)oc(=O)n4C)CC2)cc1Cl	none (no result: SARS PLpro yeast, HCV inh)
CCOc1ccc(NC(=S)Nc2ccc(OCC)cc2)cc1	Lassa entry inh inconclusive, HCMV antiviral -100, Marburg entry inh inconclusive
Cc1nn(-c2ccccc2)c(C)c1NC(=O)COC(=O)CC(C)c1ccccc1 (stereo not drawn)	HCMV antiviral -63, HCV inh inconclusive
COC(=O)C1CCN(Cc2ccc3c(c2)CN(C(=O)c2cc(C4CC4)on2)CCO3)CC1	none (no result: Lassa entry inh, HCMV antiviral, SARS PLpro yeast, Marburg entry inh, HCV inh)
CCc1ccc2oc(-c3ccc(NC(=O)c4cccc(Cl)c4Cl)cc3)nc2c1	HCMV antiviral -70, FMDV inh 13µM (no result: SARS PLpro yeast, Marburg entry inh, HCV inh)
CN(C)S(=O)(=O)c1ccc(NC(=O)N2CCN(c3cccc(C(F)(F)F)c3)CC2)cc1	Lassa entry inh inconclusive, HCMV antiviral -79, FMDV inh 28µM, Marburg entry inh inconclusive, HCV inh 11µM
COc1cc(COc2ccc3c(C)c(Cc4ccccc4)c(=O)oc3c2C)cc(OC)c1OC	FMDV inh inconclusive, Marburg entry inh inconclusive, HCV inh 6.3µM
O=C(/C=C/c1ccc2c(c1)OCO2)c1c(O)n(CCc2ccccc2)c(=O)[nH]c1=O	Lassa entry inh inconclusive, HCMV antiviral -84, FMDV inh 13µM
O=C(Cn1ncc(Cl)c(Cl)c1=O)c1ccc(Cl)cc1	Lassa entry inh inconclusive, HCMV antiviral -98, FMDV inh 35µM, Marburg entry inh 2.9µM, HCV inh 2.8µM
CN1CCN(C2=Cc3cc(Cl)ccc3Sc3cc(F)ccc32)CC1	Lassa entry inh 10µM, FMDV inh inconclusive, Marburg entry inh inconclusive, HCV inh 7.1µM
COc1ccc(C(C#N)c2ccc(Cl)nn2)cc1 (stereo not drawn)	none
O=C(/C=C/c1ccccc1Cl)c1ccc[nH]1	HCMV antiviral -62, Marburg entry inh inconclusive, HCV inh inconclusive
CC(C)(C)c1ccccc1NC(=S)NCc1ccccc1	HCMV antiviral -72, Marburg entry inh inconclusive
COc1ccc(-n2nc(C(=O)NCC(=O)Nc3ccccn3)c3ccccc3c2=O)cc1Cl	Marburg entry inh 4.1µM, HCV inh inconclusive
COCCNCCCOc1ccc(Br)cc1Cl	Lassa entry inh inconclusive, Marburg entry inh inconclusive, HCV inh 10µM
CCN(c1ccccc1)S(=O)(=O)c1cc(C(=O)Nc2ccccc2Cl)ccc1F	Lassa entry inh inconclusive, HCMV antiviral -63.1, FMDV inh inconclusive, Marburg entry inh inconclusive, HCV inh inconclusive
CN(c1ccccc1)c1nc(N)c([N+](=O)[O-])c(Nc2ccc(F)cc2)n1	HCV inh inconclusive (no result: Lassa entry inh, Marburg entry inh)
CC1=CC(=O)C2=C(C)C[C@@H]3OC(=O)[C@@H](C)[C@H]3C=C12	none (no result: Lassa entry inh, HCMV antiviral, SARS PLpro yeast, Marburg entry inh, HCV inh)
CN(Cc1ccccc1)C(=O)c1ccc(NC(=O)Cc2ccc(NC(=O)C3CCCN(C(=O)C4CCC4)C3)cc2)cc1 (stereo not drawn)	FMDV inh inconclusive, HCV inh inconclusive (no result: Lassa entry inh, SARS PLpro yeast, Marburg entry inh)
Cc1onc(-c2ccccc2)c1C(=O)Nc1ccc(NC(=O)c2c(-c3ccccc3)noc2C)cc1	none (no result: Lassa entry inh, SARS PLpro yeast, Marburg entry inh)
CC1(C)CC2CC(C)(CN2S(=O)(=O)c2ccc(C(=O)Nc3cc(S(=O)(=O)N4CCOCC4)ccc3Cl)cc2)C1 (stereo not drawn)	Lassa entry inh inconclusive, Marburg entry inh inconclusive
CCOc1ccc(NS(=O)(=O)c2ccc(NC(=S)NC(C)=O)cc2)cc1	Lassa entry inh inconclusive, HCMV antiviral -62, HCV inh inconclusive
CCOC(=O)c1c(NC(=O)C(C)Sc2cn(CCNC(=O)c3c(F)cccc3F)c3ccccc23)sc2c1CCC2 (stereo not drawn)	Marburg entry inh 7.9µM (no result: SARS PLpro yeast, HCV inh)
CCCOc1ccc(C(O)(CCC)CCN2CCCCC2)cc1 (stereo not drawn)	Lassa entry inh inconclusive, HCV inh 8.9µM
CCCCOc1ccc(/C=C/C(=O)OCC(=O)N2CC(=O)Nc3ccccc32)cc1OCC	FMDV inh 13µM, HCV inh 7.9µM
C=C1CCN(c2ccc(C(=O)NCCC)cc2[N+](=O)[O-])CC1	HCV inh 10µM (no result: Lassa entry inh, SARS PLpro yeast, Marburg entry inh)
COc1ccc(-n2c(SCC(=O)/C(C#N)=C(\C)N)nc3ccccc3c2=O)cc1OC	none (no result: Lassa entry inh, Marburg entry inh)
C/C(N)=C(/C#N)C(=O)CSc1nc2cc(Cl)ccc2c(=O)n1-c1ccc(C)cc1	HCMV antiviral inconclusive, HCV inh 7.1µM
Cc1ccc(NC(=O)CN(C)C(=O)COC(=O)c2ccc(NC(=O)CC#N)cc2)cc1	none
Cc1ccccc1C1c2[nH]c3ccccc3c2C[C@H]2C(=O)N(c3ccccc3C(=O)NCCN3CCOCC3)C(=O)N12 (stereo partly drawn)	HCV inh inconclusive (no result: Lassa entry inh, Marburg entry inh)
Cc1ccc(CSc2nnc(SCC(=O)N/N=C/C=C/c3ccccc3[N+](=O)[O-])s2)cc1	Lassa entry inh inconclusive, HCMV antiviral -78, Marburg entry inh inconclusive
Clc1cccc(CN2CCN(Cc3nc(CCc4ccccc4)no3)CC2)c1	none
O=C(NCCOc1ccccc1)c1ccccc1Cl	Lassa entry inh inconclusive, HCMV antiviral inconclusive, Marburg entry inh inconclusive
CCc1ccccc1NC(=O)c1ncoc1-c1ccco1	none (no result: SARS PLpro yeast, Marburg entry inh, HCV inh)
O=C(NCc1cccnc1)/C(=C\c1ccc(-c2cccc(Cl)c2)o1)S(=O)(=O)c1ccccc1	Lassa entry inh inconclusive, HCMV antiviral -103, FMDV inh 18µM, SARS PLpro yeast inconclusive, Marburg entry inh inconclusive, HCV inh inconclusive
Cc1ccc(NC2=C(Cl)C(=O)c3ccccc3C2=O)cc1	Lassa entry inh 13µM, Marburg entry inh inconclusive, HCV inh 7.1µM
COc1ccccc1-c1c(-c2ccc(O)cc2O)n[nH]c1C(F)(F)F	HCMV antiviral active, FMDV inh 15.8µM, HCV inh inconclusive (no result: Lassa entry inh, Marburg entry inh)
Nc1c(N2CCN(c3ccccc3)CC2)c2ccccc2oc1=O	HCMV antiviral -100
CCn1cc(C(=O)N2CCN(c3cccc(Cl)c3)CC2)c(=O)c2cc(S(=O)(=O)N3CCCCC3)ccc21	none (no result: SARS PLpro yeast, HCV inh)
C=CCNCCCCOc1ccc(Br)cc1C	Marburg entry inh inconclusive
CC1(C(=O)Nc2ccc3c(c2)OCO3)Cc2c(-c3ccccc3)ccnc2O1 (stereo not drawn)	none (no result: Lassa entry inh, SARS PLpro yeast, Marburg entry inh, HCV inh)
CCN(CC)S(=O)(=O)c1cc(C(=O)Nc2ccncc2)ccc1Cl	HCMV antiviral -87, Marburg entry inh inconclusive, HCV inh inconclusive (no result: FMDV inh)
O=C(c1ccc2c(c1)OCO2)N1CC(=O)N2[C@H](C1)[C@@H](c1ccc(Br)cc1)[C@@H]2CO	none (no result: Lassa entry inh, FMDV inh, SARS PLpro yeast, Marburg entry inh, HCV inh)
S=C(Nc1ccc(CN2CCCCC2)cc1)Nc1cccc(Cl)c1Cl	Lassa entry inh inconclusive, Marburg entry inh 11µM, HCV inh inconclusive
O=C(N/N=C/c1ccc([N+](=O)[O-])o1)c1cc2c(ccc3ccccc32)o1	HCMV antiviral -72, HCV inh inconclusive (no result: Lassa entry inh, Marburg entry inh)
O=C(O)CC1(CC(=O)Nc2cccc(C(=O)O)c2)CCCC1	HCMV antiviral -102 (no result: Lassa entry inh, Marburg entry inh)
O=C(N/N=C/c1cn(-c2ccccc2)nc1-c1cccnc1)c1ccccc1	Marburg entry inh inconclusive, HCV inh inconclusive
O=C(Nc1ccc2oc(-c3ccccc3)nc2c1)c1ccccc1F	Lassa entry inh inconclusive, HCMV antiviral -89, HCV inh inconclusive

Compound activity deposited in PubChem BioAssay by National Center for Advancing Translational Sciences (NCATS).
